Bioassay records: PubChem BioAssay, National Center for Advancing Translational Sciences (NCATS)
Cruzain Triton: blocks cruzain activity in presence of Triton detergent | actives 0.43% (n = 200,000) | P25779 | purified cruzain, Z-FR-AMC fluorescence, 0.01% Triton | Potency, µM, most hits filed as inhibitors; also: nearly all actives have a fitted effect of over 40% in size
Target sequence (P25779 123-467 limits assumed): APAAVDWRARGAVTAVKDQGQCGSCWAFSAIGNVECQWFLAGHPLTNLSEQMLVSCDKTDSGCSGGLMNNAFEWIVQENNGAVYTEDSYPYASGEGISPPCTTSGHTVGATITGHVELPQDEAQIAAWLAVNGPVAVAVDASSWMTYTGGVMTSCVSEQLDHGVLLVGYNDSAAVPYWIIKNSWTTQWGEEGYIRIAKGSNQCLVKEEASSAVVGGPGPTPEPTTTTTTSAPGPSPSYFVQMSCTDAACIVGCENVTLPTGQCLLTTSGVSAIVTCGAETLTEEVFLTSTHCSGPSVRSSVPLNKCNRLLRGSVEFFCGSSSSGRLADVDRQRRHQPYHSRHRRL
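Purified cruzain (1.5 nM final) was preincubated with compounds for 15 min at room temperature in 100 mM sodium acetate pH 5.5, 5 mM DTT, 0.01% Triton X-100. Reaction started with 2 uM Z-FR-AMC; AMC fluorescence change over 60 s gave activity.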
Cruzain noTriton: blocks cruzain activity in detergent-free assay; purified cruzain, Z-FR-AMC fluorescence, no detergent; Potency, µM, actives largely listed as inhibitors; actives 2.3% (n = 200,000); also: nearly all actives have a fitted effect of over 40% in size
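Detergent-free condition (0.00005% Triton X-100) in acetate buffer pH 5.5 with DTT. 1.5 nM enzyme and compound were pre-mixed 15 min, then 2 uM Z-FR-AMC substrate added; reaction progress from fluorescence change between first and third reads (60 s).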
Numbers stand for hits; i = inactive; ? = inconclusive. This is a sample that favours compounds with a hit; in the whole collection about 2.4% have one here. Calls follow the shape of the dose curve; as a rule, active = well fitted curve in the direction sought with a large enough effect; inconclusive = small, poorly fitted or top-dose-only effect, or another doubt; inactive = no such curve, though single readings can be large; an effect the other way counts as inactive or inconclusive.

SMILES | Cruzain Triton | Cruzain noTriton
O=C(Nc1ncc(Cc2ccccc2Cl)s1)c1ccc2c(c1)CC(c1ccccc1)OC2=O (stereo not given) | i | 32µM
CCOC(=O)C1CCC(CN(Cc2ccc(OC)cc2)S(=O)(=O)c2ccc(F)c(C(=O)Nc3c(C)cccc3C)c2)CC1 (stereo not given) | i | i
COc1cccc(C(=O)CN2CCN(S(=O)(=O)c3ccc(Cl)cc3)CC2)c1 | i | i
O=C(N=Nc1c(O)n(Cc2ccccc2)c2ccccc12)c1cc2ccccc2cc1O | i | 7.9µM
O=S(=O)(c1ccccc1)N1CCC(c2ccncc2)CC1 | i | i
Cc1ccc(NC(=O)Cn2c(=O)nc(-c3ccccc3)c3ccccc32)cc1 | i | i
Cc1ccccc1C(=O)Nc1ccc2oc(-c3ccc(Cl)c(Cl)c3)nc2c1 | i | i
CC(C)CCNC(=O)CCCOc1ccccc1 | i | i
Cc1cc(/C=C2\C(=N)N3C(SCc4ccccc4)=NSC3=NC2=O)c(C)n1Cc1ccccc1 | i | 3.2µM
O=C(Nc1ccc(Cn2cccn2)cc1)c1ccc(COc2ccc(Br)cc2)cc1 | i | 12.6µM
CCC(=O)Nc1ccc(NC(=S)NC(=O)c2cc3ccccc3o2)cc1 | i | i
CCOC(=O)c1cc([N+](=O)[O-])sc1NC(=O)c1ccc(S(=O)(=O)N2CC3(C)CC2CC(C)(C)C3)cc1 (stereo not given) | i | 3.98µM
CCOc1ccc(NC(=O)c2ccc3[nH]c(C)c(C)c3c2)cc1 | i | i
O=C1O/C(=C\c2ccccc2)c2ccccc21 | i | i
Cc1ccc(C)c2c(SC(C)C(=O)NCc3ccco3)nc(-c3ccccc3)nc12 (stereo not given) | i | 4µM
Nc1c(C(=O)Nc2ccc(Cl)cc2F)sc2nc(-c3cccs3)ccc12 | i | 25.1µM
CCc1cccc(NC(=O)CN2c3ccccc3S(=O)(=O)c3ccccc32)c1 | i | i
Cc1ccc(S(=O)(=O)Nc2nc3ccccc3nc2NCc2ccco2)cc1 | i | ?
Cc1cc(C)cc(NS(=O)(=O)c2ccc(NC(=S)NC(=O)c3cccs3)cc2)c1 | i | 25.1µM
CCOc1ccc(NC(=O)CCCc2nc(-c3cccc(OC)c3)no2)cc1 | i | i
O=C(Nc1nc2c(s1)CCCC2)c1cc(-c2ccccc2)nc2ccccc12 | i | 20µM
COC(=O)CSc1nc(N)c2c3c(sc2n1)C(c1ccccc1)SC(c1ccccc1)C3 (stereo not given) | ? | 12.6µM
CCOC(=O)c1c(NC(=S)NC)sc2c1CC(C)(C)SC2 | i | i
CCN(CC)c1ccc(C(=O)N2CCc3c([nH]c4ccccc34)C2c2ccc(F)cc2)cc1 (stereo not given) | i | 16µM
O=C(CCCCCn1c(=O)c2sccc2n(CC(=O)Nc2cc(C(F)(F)F)ccc2Cl)c1=O)NCc1ccccc1Cl | i | 16µM
SMILES | Cruzain Triton | Cruzain noTriton
O=C(CSc1ncnc2c1cnn2-c1ccc(Cl)cc1)NCc1ccc2c(c1)OCO2 | i | 12.6µM
O=C(COC(=O)Cc1ccsc1)NC1CCCCCC1 | i | i
COc1cc(NC(=S)NC(=O)c2c(OC)cccc2OC)ccc1NC(=O)c1cccs1 | i | i
COc1ccc(-c2cccc(-c3cc(=O)oc4ccc(C(C)(C)C)cc34)c2)cc1 | i | 35µM
CC1=Nn2c(nnc2-c2cc(-c3ccccc3)n[nH]2)SC1 | i | i
CCc1cccc(C)c1NC(=O)CSc1nc(-c2ccccc2F)nc2nc[nH]c12 | i | ?
COc1ccccc1NS(=O)(=O)c1cc(NC(=O)c2cccs2)ccc1N1CCCCC1 | i | 10µM
COc1cc2c(cc1NC(=O)CSc1ccccc1)oc1ccccc12 | i | i
O=C(CSc1nc(-c2ccccc2)[nH]c1-c1ccccc1)Nc1ccc2c(c1)OCCO2 | i | i
O=C(NCc1ccc(-c2nc3ccccc3s2)cc1)c1cc2ccccc2o1 | i | 13µM
CCOC(=O)c1sc(-c2ccccc2)cc1NC(=O)Nc1ccc([N+](=O)[O-])cc1 | i | 10µM
CCc1ccc(-c2csc3[n+]2CCN3C(C)=O)cc1 | 18µM | i
Cc1nc(NC(=O)CSc2nnc(-c3ccccc3)c(-c3ccccc3)n2)c(Cl)cc1Cl | i | ?
COCCCNc1nc2c(-c3ccccc3)nnn2c2ccccc12 | i | i
O=C(NCc1ccc2c(c1)OCO2)c1cccc(C(=O)NCc2ccc3c(c2)OCO3)c1 | i | i
Cc1ccc(Nc2nnc(SCC(=O)Nc3ncc(S(=O)(=O)c4ccc([N+](=O)[O-])cc4)s3)s2)cc1 | i | 7.94µM
CCc1cccc(C)c1NC(=O)CSc1nc2ccc(N3C(=O)c4ccccc4C3=O)cc2s1 | i | ?
CC(=O)c1ccc(N2CCN(c3ncnc4onc(-c5ccc(Cl)cc5)c34)CC2)cc1 | i | 3.2µM
CC(=O)c1c(C)[nH]c(C(=O)Nc2nc(-c3ccc(Cl)cc3)cs2)c1C | i | i
Brc1ccc(-c2nc3ccccn3c2Nc2ccc3c(c2)OCCO3)o1 | i | ?
COc1ccc(S(=O)(=O)N2CCN(c3ccc(C)cc3C)CC2)cc1OC | i | ?
CC(=O)c1cccc(NC(=O)c2ccc3c(c2)c(C)c(C)n3Cc2ccc(Cl)cc2)c1 | i | 6.3µM
CC(=O)N1c2ccccc2CC1C(=O)N1CCN(c2cccc(Cl)c2)CC1 (stereo not given) | i | i
O=C1C[C@H]2OCC=C3CN4CC[C@@]5(C(=O)O)[C@H](N1)C2[C@H]3C[C@H]45 (stereo not given in full) | i | i
O=[N+]([O-])c1cccc2c[nH]nc12 | i | i
SMILES | Cruzain Triton | Cruzain noTriton
COc1ccc(C)cc1-n1nnnc1SCC(=O)c1ccc2c(c1)OCCO2 | i | 25.1µM
NC(CCC(=O)NCS(=O)(=O)O)C(=O)O (stereo not given) | i | i
CCOc1ccc(NC(=O)CSc2oc(-c3ccc(C)cc3)nc2S(=O)(=O)c2ccc(C)cc2)cc1 | i | i
COc1cccc(-c2nc(-c3ccccc3)no2)c1 | i | i
NS(=O)(=O)c1ccc(CCNc2nc3c(-c4cccc(F)c4)nnn3c3ccccc23)cc1 | i | 20µM
CC(=O)Nc1cccc(-c2csc(Nc3ccc(C)cn3)n2)c1 | i | i
COc1ccc(COc2cc(-c3cccc(OC)c3)nc3ccc(N)cc23)cc1 | i | ?
COc1ccccc1-c1nc(C#N)c(N2CCN(c3cccc(Cl)c3)CC2)o1 | 22µM | ?
Cc1ccc(O)c(NC(=O)c2ccc(Br)c(S(=O)(=O)N3CCCCC3)c2)c1 | i | i
COc1ccc2nc(NC(=O)CSc3nc4ccccc4o3)sc2c1 | i | i
Cc1ccc(N(CC(=O)N/N=C/c2cc(C)n(-c3ccccc3)c2C)S(C)(=O)=O)c(C)c1 | i | i
Cc1ccc(-c2nc3ncccc3o2)cc1NC(=O)c1ccccc1Br | i | i
O=C(/C=C/c1ccc(N2CCCCC2)c([N+](=O)[O-])c1)c1ccc(S(=O)(=O)N2CCCC2)cc1 | i | 32µM
Nc1c(C(=O)Nc2ccccc2Br)sc2nc(-c3cccs3)ccc12 | i | 20µM
Cc1nn(-c2ccc(N3CCCC3)nn2)c(C)c1CCC(=O)NCc1ccc(OC(C)C)cc1 | i | i
N[C@@H](CC1=CS(=O)(=O)c2ccc(Cl)cc21)C(=O)O | i | i
Cc1cc(Nc2cccc(F)c2)nc(NCc2ccccc2)n1 | i | i
C=CCNc1sc(C(=O)c2ccccc2)c(N)c1C#N | i | i
COc1cc(/C=N/NC(N)=S)ccc1OCC(=O)Nc1ccc(C)c(C)c1 | 16µM | 13µM
Cc1ccc(OCC(=O)Nc2ccc3nn(-c4ccc(Cl)cc4)nc3c2)cc1 | i | i
